This passage reports Potency results from PubChem BioAssay AID651568 (National Center for Advancing Translational Sciences (NCATS), 2012).

Out of some 1,200 compounds screened, about 55 (5%) were called active. Where a call stands in place of a potency, no number is given. Not shown: some 15% with an inconclusive outcome. Calls follow the shape of the dose curve; as a rule, active = well fitted inhibition curve with a large enough effect; inconclusive = small, poorly fitted or top-dose-only effect; inactive = no such curve, though single readings can be large or run the other way. Many of the other results were omitted from the sample, so actives are more common in it than they were.
Potency is read from the fitted curve at half-maximal effect.

A short description of this assay: qHTS Assay to Find Inhibitors of Chronic Active B-Cell Receptor Signaling: Hit Validation in Renilla Reporter Assay. Also: nearly all actives have a fitted effect of over 70% in size. Conditions: TMD8 IkB-Renilla luciferase reporter, NF-kB signaling; series mostly up to 57.5 µM. The text has this:
Diffuse large B-cell lymphoma (DLBCL) is the most common category of non-Hodgkin lymphoma, with ~20,000 new cases per year in the United States. DLBCL should be regarded as a collection of different neoplasms. Microarray gene expression analysis has defined two principal types of DLBCL, named for their similarity to normal B cell stages or activation states: a germinal center B-cell (GCB) type, and an activated B-cell (ABC) type. In ABC-DLBCL, a constitutive high-level activity of the NF-kappaB family of transcription factors has been observed (1) and NF-kappaB target genes are more highly expressed in ABC primary tumors than in GCB tumors. Functional studies have shown a constitutive high-level activity of the IkappaB (inhibitor of kappa-B) kinase (IKK) complex. […] Further analysis of DLBCL primary tumors for NF-kappaB target gene expression imply that although CARD11 is required for constitutive IKK activity in all ABC-DLBCL lines, mutations in CARD11 may be the root cause of IKK activation only in lines or tumors with such mutations. In other words, CARD11 mutations may explain NF-kappaB activation in only 10% of ABC-DLBCL cases. […] This process has been termed 'chronic active BCR signaling' (CABS). The goal of this screen is to find small-molecule inhibitors of the CABS pathway found in ABC-DLBCL lines using a cell-based assay that measures IkappaBalpa stability, which has already been extensively validated in the OCI-Ly3 line (PubChem AID:445; REF: 4). […] Hits from the primary screen were tested in this orthogonal secondary assay. NIH Molecular Libraries Probe Production Network [MLPCN] NIH Chemical Genomics Center [NCGC] MLPCN Grant: R03 DA031086 PI Name: Dr. R. Eric Davis
The IkB-Photinus/Renilla reporter assay differs from the primary assay in that the reporters are constitutively expressed, and based on luciferases that are different from the click beetle luciferases and each other. These differences should help to eliminate artifactual sources of activity specific to the primary assay. This assay uses the Dual-Glo substrate from Promega; extensively validated in a 96-well format, it could be converted to a smaller-well format. All lines needed for the IkB-Photinus/Renilla assay have already been prepared and extensively validated
Background: Quantitative high-throughput screening tests each substance at several concentrations.
As for `COc1cc(OC)c2c(-c3cccc(-c4ccc(NC(C)=O)cc4)c3)cc(=O)oc2c1`, the Potency entry was “inactive”. With `CCOC(=O)c1c(C)[nH]c(C(=O)N/N=C/c2ccc(Br)cc2)c1C` the figure was 10.7 µM (active). In the case of `COc1cc2c(cc1OC)-c1cc(Nc3ccc(C)cc3)nc(=O)n1CC2`, the Potency entry is “inactive”. The same measure for `COc1ccc(C(=O)/C=C/c2ccc(O)cc2)c2c1CC(O)C(C)(C)O2` (stereo not given): 23.9 µM (active); for `O=C(Cc1ccc(-c2ccccc2)cc1)NCc1ccccc1`: “inactive”; for `Cc1ccc(COC(=O)c2cc([N+](=O)[O-])ccc2N2CCOCC2)cc1`: “inactive”. With `CN(C)c1nc(=Nc2cccc(Cl)c2)ss1` the figure was 10.7 µM (active); with `O=C(/C=C/c1ccco1)NC(=S)Nc1cccc(-c2nc3ccccc3o2)c1`, “inactive”; with `CCOC(=O)C(C)Oc1cccc2c(=O)n(CC(=O)NCc3ccccc3)ccc12` (stereo not given), “inactive”. With `O=c1cc(-c2ccccc2)[nH]c2ccccc12` the entry was “inactive”. Take `COc1cc2c(cc1OC)-c1cc(NC3CCCCCC3)nc(=O)n1CC2`: the Potency result was “inactive”. Regarding `CCOC(=O)C1=C(C)NC(C)=C(C(=O)OCC)C1C(=O)OCC(=O)NCc1ccccc1OC`, the Potency entry was “inactive”. The same measure for `Cc1ccc(C(=O)c2cc([N+](=O)[O-])ccc2N2CCCCC2)c(C)c1`: “inactive”.

On to `CN(C)/C=N/c1sc2c(c1C#N)CCCC2`, for which the Potency entry is “inactive”. With `COc1cc(/C=N/NC(=O)NC2CCCCC2)ccc1O` the entry was “inactive”; with `COc1ccc(/C=C/C(=O)c2cc(F)ccc2OC(=O)c2ccc(OC)c(OC)c2)cc1OC`, 7.57 µM (active); with `COc1cccc(/C=N/Nc2nc(Nc3ccccc3)nc(-n3nc(C)cc3C)n2)c1O`, “inactive”.

Regarding `COc1ccc(/C=C/C(=O)Nc2cc(S(=O)(=O)N3CCOCC3)ccc2OC)cc1`, the Potency result is “inactive”. Regarding `COc1cccc(C(=O)Nc2cc(NC(=O)c3cccs3)ccc2C)c1OC`, the Potency entry was “inactive”. Regarding `COc1cccc(N2CC(O)=C(c3nc4ccccc4s3)C2=N)c1`, the Potency result is “inactive”. In the case of `COc1ccc(-c2cnnn2-c2ccc(NC(=O)c3ccc(S(=O)(=O)N4CCCCC4)cc3)cc2)cc1OC`, the Potency entry was “inactive”. With `CCc1ccc(NC(=O)C(C)OC(=O)/C=C/c2ccc(O)c(OC)c2)cc1` (stereo not given) the entry was “inactive”; with `Cc1ccc(C(=O)c2cc([N+](=O)[O-])ccc2N2CCCCC2)cc1`, “inactive”; with `Cc1cc(C)n(-c2nc3ccccc3c(=O)n2OCC#N)n1`, 16.9 µM (active). The same measure for `CCOC(=O)c1[nH]c2c(c1C)C(=O)CC(c1ccc(F)cc1)C2` (stereo not given): “inactive”; for `COc1ccc(NC(=S)N/N=C/c2ccc(F)cc2)cc1OC`: “inactive”; for `C#C[C@]1(O)CC[C@H]2[C@@H]3CCc4cc(O)ccc4[C@H]3CC[C@@]21C`: “inactive”. As to `CCSc1nc(-c2ccccc2)nc(C(Cl)Cl)n1`, the Potency was 2.69 µM (active). The same measure for `Cc1ccc(/C=N/NC(=O)c2cc(-c3ccncc3)nc3ccccc23)o1`: “inactive”; for `CC(=O)N1CC(=O)N=C1SCC(=O)Nc1nc(C)c(-c2ccccc2)s1`: “inactive”; for `CCc1ccc(CCC(=O)Nc2ncc(Cc3ccccc3Cl)s2)o1`: “inactive”. The same measure for `COc1ccc(/C=C2\CCc3ccccc3C2=O)cc1O`: 26.9 µM (active). Consider `COc1cc(NC(=S)NC(=O)c2ccccc2F)ccc1NC(=O)c1ccco1`, for which the Potency entry was “inactive”. The same measure for `CCOC(=O)C1CCN(C(=O)CSc2cc(=O)n(CC)c3ccccc23)CC1`: “inactive”; for `CCOC(=O)c1[nH]c(C)c(C(=O)c2cc(F)ccc2F)c1C`: “inactive”; for `Cc1ccc(C)c(NS(=O)(=O)c2ccc(-c3cnc(C4CC4)o3)cc2)c1`: “inactive”. The same measure for `Cc1ccc(S(=O)(=O)n2cc(-c3ccccc3)c3ccccc32)cc1`: “inactive”; for `COc1ccc(C(=O)N2CCc3cc(OC)c(OC)cc3C2c2ccc(OC)c(OC)c2)cc1` (stereo not given): “inactive”. The same measure for `COc1ccc(/C=C/c2ccncc2)cc1OC`: “inactive”. Consider `Cc1cccc(NS(=O)(=O)c2ccc(C3CCCCC3)cc2)n1`, for which the Potency is 13.5 µM (active). With `CCC1=Nc2cc(C(=O)NCc3ccco3)ccc2Sc2ccc(C)cc21` the entry was “inactive”; with `Cc1c(CCC(=O)N[C@@H](C)C(=O)O)c(=O)oc2cc3oc4c(c3cc12)CCCC4`, “inactive”. With `COc1ccc(-c2cnnn2-c2ccc(N)cc2)cc1OC` the entry was “inactive”; with `Cc1ccc(C(=O)c2cc([N+](=O)[O-])ccc2N2CCOCC2)c(C)c1`, “inactive”; with `CCC(NC(=O)CCc1c(C)c2cc3c4c(oc3cc2oc1=O)CCCC4)C(=O)O` (stereo not given), “inactive”.

Consider `COc1ccc(C(=O)/C=C/c2ccc(OC)c(Cn3nnc4ccccc43)c2)cc1`, for which the Potency was 9.53 µM (active). With `NC(=O)c1c(NC(=O)CSc2nc(N)cc(=O)[nH]2)sc2c1CCCC2` the entry was “inactive”; with `CCOc1ccc(NC(=O)c2cc(OC)nc3ccccc23)cc1`, “inactive”. With `N=C1SCC(=O)N1c1ncc(Cc2cccc(Cl)c2)s1`, the Potency was 3.01 µM (active). With `COc1ccc(S(=O)(=O)N2CCOCC2)cc1NC(=O)/C=C/c1ccc(F)cc1` the entry was “inactive”.

As for `COc1ccc(/C=N/NC(=O)CCn2cnc(-c3ccccc3)c2-c2ccccc2)cc1`, the Potency was 26.9 µM (active). With `c1ccc(C2=Nn3c(nnc3-c3n[nH]c4c3CCC4)SC2)cc1` the entry was “inactive”; with `CCC(=O)Nc1nonc1-c1nc2ccccc2n1Cc1cccc2ccccc12`, “inactive”. With `Cc1ccc(C)c(-n2c3nc(=O)[nH]c(=O)c-3cc3cc([N+](=O)[O-])ccc32)c1` the figure was 16.9 µM (active). With `O=C(CSc1nc2ccccc2c(=O)n1-c1ccccc1F)NC1CC1` the entry was “inactive”. In the case of `COC(=O)C1=C(C)NC(C)=C(C(=O)OC)C1/C=C/c1ccccc1`, the Potency entry was “inactive”. The same measure for `CCn1ncc(C2=NOC(C(=O)NCc3ccccc3)C2)c1C` (stereo not given): “inactive”. With `O=C(N/N=C/c1ccc(Cl)cc1)c1n[nH]c2c1CCCC2` the entry was “inactive”; with `O=C(CCl)Nc1cc(S(=O)(=O)N2CCCCCC2)ccc1Cl`, “inactive”.

Consider `Cc1ccccc1NC(=S)N=Nc1c(O)n(C)c2ccc(S(=O)(=O)N3CCOCC3)cc12`, for which the Potency result is “inactive”. With `Cc1ccc(NC(=S)NC(=O)C2CC2)cc1Cl` the entry was “inactive”. With `O=[N+]([O-])c1ccc(Sc2nc3ccccc3o2)c([N+](=O)[O-])c1` the figure was 3.01 µM (active); with `O=C(COc1ccccc1-c1ccccc1)N/N=C/c1cccc2ccccc12`, “inactive”; with `OC(CNCc1ccc(-c2ccccc2)cc1)c1ccccc1` (stereo not given), “inactive”. Regarding `COc1ccc(NC(=O)C(=O)c2cn(CC(=O)N3CCCC3)c3ccccc23)cc1`, the Potency result was “inactive”. Take `Cc1ccc(OCCN2C(=O)C(=O)c3cc(C)ccc32)cc1`: the Potency result was “inactive”. With `CC[C@]12c3[nH]c4cc(CCC(=O)N(C)C)ccc4c3CCN1C(=O)[C@@H](CC(=O)NCCCN(C)C)C[C@@H]2C(=O)N1CCN(C(=O)c2ccco2)CC1` the entry was “inactive”. With `CCOc1nc(OCC)nc(N2CCC(C)CC2)n1` the entry was “inactive”; with `Cc1nc(NC(=O)c2cnccn2)ccc1Br`, “inactive”; with `COc1cc(OC)cc(C(=O)NCC(=O)Nc2ccc(-c3ccccc3)cc2)c1`, “inactive”.

Regarding `COc1cc(/C=C\C(=O)OCn2nnc3ccccc3c2=O)cc(OC)c1OC`, the Potency entry is “inactive”. Take `COC(=O)CCC(=O)NC(=S)Nc1sc(C)c(C)c1C(N)=O`: the Potency entry was “inactive”.

In the case of `O=C(CCCN1C(=O)/C(=C/c2ccccc2OC(F)F)SC1=S)Nc1cccnc1`, the Potency was 30.1 µM (active). The same measure for `Cc1ccc(C(=O)c2cc([N+](=O)[O-])ccc2N2CCCCC2)cc1C`: “inactive”. With `CN(C)c1nc(=NCc2ccco2)ss1` the figure was 16.9 µM (active); with `O=Cc1ccccc1OCCOc1ccccc1C=O`, 12 µM (active); with `COc1ccc(S(=O)(=O)Nc2cc3c(C(C)=O)c(C)oc3c3ccccc23)cc1`, “inactive”.

As for `COc1cc(C2C(C#N)=C(N)Oc3cc(N)ccc32)cc(OC)c1OC` (stereo not given), the Potency result is “inactive”. For the compound `O=C(Oc1ccc2ccc(OC(=O)N3CCOCC3)cc2c1)N1CCOCC1`, the Potency entry is “inactive”. The same measure for `Cc1cc(C)cc(N2CC(O)=C(c3nc4ccccc4c(=O)[nH]3)C2=N)c1`: “inactive”. With `CNCc1ccccc1Sc1ccc(O)c(O)c1` the figure was 10.7 µM (active); with `O=S1(=O)C=C(Sc2nc3cc(Cl)ccc3o2)c2ccccc21`, 8.49 µM (active); with `CC(=O)Nc1nc2ccc(-c3nc4ccccc4o3)cc2s1`, “inactive”.

Consider `C=CCn1c(SCC(=O)Nc2cccc(S(N)(=O)=O)c2)nc2sc(C)c(C)c2c1=O`, for which the Potency result is “inactive”. Consider `Nc1cc(=O)[nH]c(SCC(=O)Nc2cc(Cl)cc(Cl)c2)n1`, for which the Potency result is “inactive”.

Take `COc1ccccc1C(=O)Nc1ccccc1SC(=O)c1ccccc1OC`: the Potency is 23.9 µM (active). `CCOC(=O)C1=C(C)NC(C)=C(C(=O)OCC)C1/C=C/c1ccccc1`: the Potency result is “inactive”.

With `CCOc1ccccc1NS(=O)(=O)c1ccc(-c2cnc(C3CC3)o2)cc1`, the Potency entry is “inactive”. The same measure for `CC[C@]12c3[nH]c4cc(CCC(=O)N(C)C)ccc4c3CCN1C(=O)[C@@H](CC(=O)NCc1ccco1)C[C@@H]2C(=O)N1CCN(C(=O)c2ccco2)CC1`: “inactive”; for `Cc1cc(Cl)n2c(nc3cc(F)c(F)cc32)c1C#N`: 1.69 µM (active). With `Cn1c(=O)n(Cc2ccccc2Cl)c2ccccc21` the entry was “inactive”. With `Cc1noc(C)c1CSc1ncnc2ccccc12` the entry was “inactive”; with `CCN(C(=O)COC(=O)c1cc([N+](=O)[O-])ccc1N1CCOCC1)c1ccccc1`, “inactive”.

On to `Cc1cc(C)cc(NS(=O)(=O)c2ccc(-c3cnc(C4CC4)o3)cc2)c1`, for which the Potency result was “inactive”. The same measure for `CC(C)N1C(=O)/C(=C\c2nc3ccccc3c(=O)[nH]2)c2ccccc21`: 23.9 µM (active). The same measure for `Cn1c(=O)[nH]c(=O)c2c1nc(SCC(N)=O)n2Cc1cccc(Br)c1`: “inactive”; for `COc1ccc(/C=N\NC(=O)c2ccccc2F)cc1COc1ccc(F)cc1F`: “inactive”. The same measure for `C/C(=N\NC(=O)c1c([N+](=O)[O-])c(C)nn1C)c1ccc(NC(=O)C2CCCC2)cc1`: “inactive”; for `Oc1cccc(Nc2nc(N3CCOCC3)nc(N3CCOCC3)n2)c1`: “inactive”. As for `CC(C)N=C(NS(=O)(=O)c1ccccc1)C(Cl)(Cl)Cl`, the Potency was 26.9 µM (active). For the compound `CCc1ccc(/C=N/NC(=O)c2cc(C3CC3)nc3ccccc23)s1`, the Potency entry is “inactive”. With `COc1ccccc1NC(=O)COc1ccc(-c2nn(C)c(=O)c3ccccc23)cc1`, the Potency entry is “inactive”. With `O=C(/C=C\c1ccco1)Nc1cc([N+](=O)[O-])ccc1F` the entry was “inactive”; with `Cc1c(CCC(=O)NCCC(=O)O)c(=O)oc2c(C)c3oc4c(c3cc12)CCCC4`, “inactive”. The same measure for `O=C(/C=C/c1ccc(O)cc1)c1ccc(O)cc1O`: 10.7 µM (active).
